Results taken from PubChem BioAssay.
Values without a mark were called inactive. How the calls were made is not given here.

test: inhibitors of hydroxyurea-induced Chk1 phosphorylation, primary screen, imaging, HeLa, phospho-Chk1 antibody, percent positive cells (AID 1186); conditions: hydroxyurea-induced phospho-Chk1 immunofluorescence imaging, higher = more signal

Going from C=C(COC)/C(=C/C[C@H](OC(=O)c1ccncc1)c1ccc(OCCO)cc1)c1cnc2ccccc2c1 to C=CCNC(=O)[C@@H]1[C@H]2C(=O)O[C@H](c3ccccc3)[C@H](c3ccccc3)N2[C@H](c2ccc(OCCO)cc2)[C@@]12C(=O)Nc1ccc(C#Cc3ccc(OC)cc3)cc12, the z-score rises from 0.157 to 0.166.

First: CCCCC=C[C@@H](NC(=O)Oc1cccc(C(F)(F)F)c1)c1ccccc1
Second: CC(C)c1ccc(NN2C(C(O)c3cc(C(F)(F)F)cc(C(F)(F)F)c3)C=CC3C(=O)N(c4ccccc4)C(=O)C32)cc1 (stereo not drawn)
The z-score of the first is lower: 0.38 for the first, 0.652 for the second.

First: O=C1[C@H]2C=C(Br)[C@H](C[C@@H]2c2ccccc2)[C@@]12CO2
Second: COC(=O)[C@@]1(Cc2ccc(F)cc2)[C@H]2c3cc(C(=O)N4CCCC4)n(Cc4cc(C)n(C)n4)c3C[C@H]2CN1C(=O)c1ccccc1
The z-score of the first is lower: -0.155 for the first, 0.611 for the second.

Compared with CC(C)(C)OC(=O)CC[C@]1(C(=O)NCC(O)CO)COC(c2ccc(OCCCO)cc2)=N1 (stereo partly drawn), COc1cc2c(cc1O)C(C1CC1)N(Cc1cc3c(cc1Br)OCO3)CC2 (stereo not drawn) is lower in z-score: 0.505 for the first, -0.174 for the second.
